Bioassay records (PubChem BioAssay)
Rows were chosen to be rich in hits. Some 11% of all compounds tested hit in one or more screens of this group.
Vaccinia mCherry: inhibitors of vaccinia virus infection (mCherry reporter signal); Vaccinia virus mCherry reporter infection, fluorescence; Potency, µM (series often up to 36.5 µM), without a hit: at the highest dose activity change, negative = inhibition, most hits filed as inhibitors; actives 0.63% (n = 310,000); calls by dose curve; tested in A549 cells; further: on the % scale 0 is the no-effect control and ±100 the full control effect; nearly all actives have a fitted effect of over 35% in size
Vaccinia Venus: vaccinia inhibition (Venus reporter); actives 0.46% (n = 330,000); AID 720580; Potency, µM (titrated, usually from 36.5 µM), without a hit: at the highest dose activity change, negative = inhibition, most hits filed as inhibitors; Vaccinia virus Venus reporter expression, fluorescence; calls by dose curve; tested in A549 cells; further: on the % scale 0 is the no-effect control and ±100 the full control effect; nearly all actives have a fitted effect of over 30% in size
Pf growth 96h: inhibits malaria parasite growth, 96 h. P. falciparum luciferase reporter growth, 96 h. Potency, µM (doses to about 28.7 µM), without a hit: at the highest dose activity change, negative = inhibition, most hits filed as inhibitors. actives 6.9% (n = 320,000). AID 504834; further: on the % scale 0 is the no-effect control and ±100 the full control effect
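P. falciparum expressing integrated firefly luciferase grown in erythrocytes (2% hematocrit, 0.05% parasitemia final) with compounds for 96 hours at 37 C, 5% CO2. Growth inhibition read as loss of luminescence after adding luciferase detection reagent.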
NS1 function inh: blocks influenza NS1 protein function. actives 0.4% (n = 270,000). Potency, µM (doses to about 46.1 µM), for the others: at the highest dose activity, positive = more growth; calls by dose curve; further: actives are rising curves; nearly all actives have a fitted effect of over 50% in size
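Read-out: OD600 growth recovery of NS1-expressing budding yeast. Cells grown overnight at 30C in -URA glucose medium, washed, resuspended and diluted 1:100 in 2% galactose assay medium, pH 6.0. Same strain lacking NS1 served as positive control.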
Pf growth 48h: inhibits P. falciparum growth in the first generation, 48 h | P. falciparum luciferase growth in erythrocytes, 48 h | Potency, µM (highest dose often 28.7 µM), for the others: at the highest dose activity change, negative = inhibition, usual class: inhibitors | actives 5.9% (n = 310,000) | AID 504832; further: on the % scale 0 is the no-effect control and ±100 the full control effect
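Firefly luciferase activity from engineered P. falciparum reports growth; inhibitors lower the luminescent signal. Cultures contained 2% hematocrit erythrocytes at 0.1% final parasitemia.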
HCV inhibitor: blocks hepatitis C virus; Huh7.5.1 HCVcc-Cre infection, luciferase reporter, 44 h; Potency, µM (doses to about 41.8 µM), for the others: at the top dose activity change, negative = inhibition, most hits filed as inhibitors; actives 3.4% (n = 340,000); AID 651820; further: on the % scale 0 is the no-effect control and ±100 the full control effect
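1,000 cells/well; 4 h culture; + compound; + HCVcc-Cre (~0.5 moi); 44 h; luciferase substrate, RT 15 min; read 15 sec.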
The depositor's hits bear a star; i = inactive; ? = inconclusive; · = no result shown; ! = not active in a repeat; [ ] = another dose, or the depositor's remark. Unless noted, the call rests on the fitted dose curve; in most records, active means well fitted inhibition curve with a large enough effect; inconclusive means small, poorly fitted or top-dose-only effect, or another doubt; inactive means no such curve, though single readings can be large or run the other way. Potency means the concentration at half of the fitted maximal effect.

SMILES	Vaccinia mCherry	Vaccinia Venus	Pf growth 96h	NS1 function inh	Pf growth 48h	HCV inhibitor
CCOc1ccc(C(NC(C)=O)c2ccc(OC)c(OC)c2)cc1 (configuration not stated)	i	6%	1.5µM*	1%	-6%	10%
CCCNC(=O)C1(C)CCCN(C(=O)Cc2ccc(OC)cc2)C1 (configuration not stated)	0%	-3%	·	·	·	·
COC(=O)[C@@]12CCCCN1[C@H](c1ccc(-c3ccc(F)cc3)c(OC)c1)[C@@H]1C(=O)N(C)C(=O)[C@@H]12	-16%	?	12µM*	·	13µM*	?
COc1cccc(CN2CCNC(=O)C2CC(=O)N(C)CC2CCOCC2)c1OC (configuration not stated)	-17%	-10%	?	7%	7%	3%
Cc1cc(NC(=O)CSCC(=O)N(c2cccc(Cl)c2)C(C(=O)NC2CCCCC2)c2ccc(O)c(O)c2)no1 (configuration not stated)	?	-26%	9.3µM*	5%	?	2%
O=C(CNC(=O)c1cccc(Br)c1)N/N=C/c1ccc[nH]1	-19%	-16%	41%[1.15 µM]	·	448%	3.2µM*
CCN(CC(O)COc1ccc(OCC(O)CN(CC)C2CCCCC2)cc1)C1CCCCC1 (configuration not stated)	?	-17%	·	·	·	5µM*
COc1ccccc1CNC(=O)c1c(-c2ccccc2)nn(-c2ccccc2)c1C	-9%	-6%	9.3µM*	-4%	·	?
CCn1c(-c2cc(-c3cc(C)ccc3C)nc3ccccc23)n[nH]c1=S	i	-4%	2.6µM*	6%	?	-1%
CCc1c(C)nc2c(-c3ccccc3)c(C)[nH]n2c1=O	?	-21%	-20%	-7%	5%	-6%
O=C(Nc1ccc(N2CCN(C(=O)c3cccs3)CC2)cc1)c1ccc([N+](=O)[O-])o1	·	·	9.3µM*	-10%	?	·
O=C(Nc1nc(-c2ccc(S(=O)(=O)N3CCOCC3)cc2)cs1)c1ccccc1	-21%	-21%	8.3µM*	10%	8.3µM*	7.9µM*
c1ccc(-c2nnc(N3CCOCC3)nc2-c2ccccc2)cc1	-13%	-16%	-25%	-5%	-3%	-22%
CCCCCN1CSC(=S)N(Cc2ccccc2)C1	i	-12%	0%	1%	-16%	5%
O=C(CN(Cc1ccco1)C(=O)Cn1nnc(-c2cccs2)n1)NCc1ccccc1	-13%	7%	?	0%	-28%	-24%
N#Cc1nc(-c2cccs2)oc1N1CCOCC1	-17%	-3%	-1%	0%	?	?
CCc1cc(=O)oc2cc(OCC(=O)O)c(Cl)cc12	·	·	·	1%	7%	1%
Cc1nc2c([nH]c3ccc(Br)cc32)s1	-13%	-7%	?	-63%	33%	10µM*
Cn1c(=O)c2c(nc(CN3CCN(c4ccccc4)CC3)n2Cc2c(F)cccc2Cl)n(C)c1=O	·	·	5.2µM*	6%	?	-18%
Cc1ccc(C(=O)Nc2ccc(Br)c(C(F)(F)F)c2)cc1	·	·	12µM*	-77%	?	11µM*
COc1ccc(C2CN=NC23CCCc2ccccc2C3=O)cc1 (configuration not stated)	·	·	2.6µM*	-32%	3.7µM*	?
CC(=O)Nc1ccc(SC(C)C(=O)NC2CCCC2)cc1 (configuration not stated)	-11%	4%	4%	6%	13%	0%
Nc1nc(N2C(=O)C3CC=CCC3C2=O)nn1-c1ccccc1 (configuration not stated)	i	-13%	2.9µM*	-13%	?	3%
Cc1oc(-c2cccc(Cl)c2)nc1CN1CCC(C(=O)NC2CC2)CC1	·	·	45%	-9%	16%	16%
Cc1ccccc1NC(=O)NCC1CCN(c2ccc(S(=O)(=O)N3CCOCC3)cc2)CC1	-3%	-4%	23%	-2%	?	35µM*
SMILES	Vaccinia mCherry	Vaccinia Venus	Pf growth 96h	NS1 function inh	Pf growth 48h	HCV inhibitor
CCc1ccccc1N1C(=O)N(CC(=O)c2ccc(Cl)cc2)c2ccccc2S1(=O)=O	6%	-7%	·	·	·	·
COc1ccc(C)cc1NC(=O)CCNC(=O)c1ccco1	9%	-8%	15%	-1%	?	1%
COc1ccccc1CCNC(=O)C1CCN(c2nnc(C)c3c(C)n(-c4ccc(C)cc4)nc23)CC1	14µM*	10µM*	?	8%	?	?
CC1=NN=C(c2ccccc2)C(c2c[nH]c3ccccc23)N1O (configuration not stated)	-28%	-7%	?	6%	?	-2%
O=C(N/N=C\c1ccccn1)c1ccccc1O	?	-19%	52%	·	?	3%
Cc1nc2ccccc2c(=O)n1/N=C/c1ccccc1F	-5%	-5%	9.3µM*	-9%	·	-5%
Cc1ccc(NS(=O)(=O)c2ccc(OCC(=O)NCC3CCCO3)cc2)cc1 (configuration not stated)	-7%	2%	9.3µM*	-4%	-1%	-3%
O=C(CN1C(=O)NC2(CCCCCC2)C1=O)c1ccc(Cl)cc1	·	·	8%	·	?	-4%
C=CCn1c(O)c(C(CC)=NCCc2ccccc2)c(=O)[nH]c1=O	·	·	?	0%	·	10%
Cc1ccc(C(=O)c2oc3ccccc3c2NC(=O)c2cc(=O)c3ccccc3o2)cc1	-20%	-13%	·	·	·	·
COc1ccc(CC(=O)Nc2ccc(S(=O)(=O)N(C)C)cc2)cc1OC	-28%	-13%	-22%	1%	5%	-24%
Cc1nc2ccccc2c(=O)n1/N=C/c1c(O)ccc2ccccc12	13µM*	?	?	-7%	?	-15%
COCCNC(=O)C1CC2Cn3c(nc4ccccc43)C2N1C (configuration not stated)	-2%	0%	?	8%	59%	17%
CN(CC(=O)NCc1ccccn1)S(=O)(=O)c1ccc(F)cc1	-11%	-8%	15µM*	-3%	17%	30%
